# Assay outcomes as filed in PubChem.
# Pf growth 96h – P. falciparum growth inhibition at 96 hour, primary screen for plastid delayed-death inhibitors | P. falciparum luciferase reporter growth, 96 h | Potency, µM (titrated, usually from 28.7 µM), hits mostly inhibitors | 320,000 tested, 6.9% active
#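 Compounds incubated with erythrocytes infected by luciferase-expressing P. falciparum (2% hematocrit, 0.05% parasitemia final) for 96 hours, 37 C in 5% CO2. Growth inhibition scored as decreased luciferase luminescence.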
# NS1 inh – inhibitors of influenza NS1 protein function. Potency, µM (top dose mostly 46.1 µM). 270,000 tested, 0.4% active; calls by dose curve; further: actives are rising curves; nearly all actives have a fitted effect of over 50% in size
#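 S. cerevisiae expressing influenza A NS1, grown in glucose, washed, then diluted 1:100 into pH 6.0 -URA galactose medium with 23 nl compound. Growth recovery read as OD600; NS1-free strain serves as control.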
# Pf growth 48h – inhibits P. falciparum growth in the first generation, 48 h; AID 504832; 310,000 tested, 5.9% active; P. falciparum luciferase growth in erythrocytes, 48 h; Potency, µM (doses to about 28.7 µM), most hits filed as inhibitors
#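 A one-generation exposure of luciferase-tagged malaria parasites in RPMI 1640/Albumax erythrocyte culture, 37 C and 5% CO2. Inhibition is inferred from decreased luminescence after adding detection reagent.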
# SARS PLpro yeast – SARS-CoV PLP inhibition in yeast; AID 485353; 330,000 tested, 0.19% active; Potency, µM (highest dose often 32.9 µM), usual class: activators; S. cerevisiae expressing SARS-CoV PLpro, growth rescue; calls by dose curve; further: nearly all actives have a fitted effect of over 55% in size
# A number is an active result; - = inactive; ? = inconclusive; . = no result given; [ ] = remark or other dose. Most compounds without a hit are left out; they make up all but 10% or so of the library. Unless noted, the call rests on the fitted dose curve; in most records, active means well fitted inhibition curve with a large enough effect; inconclusive means small, poorly fitted or top-dose-only effect, or another doubt; inactive means no such curve, though single readings can be large or run the other way.
SMILES,Pf growth 96h,NS1 inh,Pf growth 48h,SARS PLpro yeast
COc1ccc(-c2cc(C(=O)OCC(=O)c3c(N)n(C)c(=O)n(C)c3=O)c3ccccc3n2)cc1,-,.,-,-
CNC(=S)N1CCN(c2nc(-c3cccc(OC)c3)cs2)CC1,11.7µM,-,-,-
COc1ccc(C(=O)N/C(=C\c2cn(S(=O)(=O)N(C)C)c3ccccc23)C(=O)NCCCn2ccnc2)cc1,-,-,12µM,-
Cc1cc(-c2nn(-c3ccccc3F)cc2CN2CCC(O)CC2)c(C)s1,?,-,?,-
CC(NC(=O)Nc1ccccc1)C(c1ccccc1)N1CCOCC1 (stereo unspecified),-,-,-,-
CCC(=O)c1ccc(OCC(=O)N2CCN(c3ncccn3)CC2)cc1,-,.,-,-
CCCN(CCC)C(=O)Cn1ccc(=N)c2ccccc21,.,-,1.7µM,-
Cc1cccc2c(N=Nc3ccccc3)c(O)[nH]c12,-,-,-,-
Nc1nnc(-c2cn(-c3ccccc3)nc2-c2ccc(Cl)cc2)o1,4.65µM,-,3.7µM,-
O=C(CCN1C(=O)c2ccc(Br)cc2C1=O)NC1CCCCC1,?,-,-,-
Cc1oc2cc(O)cc(C)c2c(=O)c1-c1cnn(-c2ccccc2)c1,-,-,13.1µM,-
CCOC(=O)c1ccc(NC(=O)C(CC)(CC)C(=O)OCC)cc1,.,-,8.3µM,-
O=C(c1ccco1)N1N=C(c2cccs2)CC1c1ccc(F)cc1 (stereo unspecified),0.828µM,-,.,-
CC(=O)c1ccc(OCc2cc(C(=O)NC(C)CCn3cccn3)no2)cc1 (stereo unspecified),-,-,-,-
COc1ccc(C2c3c(oc4ccc(F)cc4c3=O)C(=O)N2CCN2CCOCC2)cc1OC (stereo unspecified),.,-,.,.
O=C(O)CN(CCN(CC(=O)O)CC(=O)O)CC(=O)O.[Mn],.,-,.,.
CN1CCN(C(c2ccc(C(F)(F)F)cc2)c2ccc3cccnc3c2O)CC1 (stereo unspecified),?,-,?,-
Cn1nnnc1SCC(=O)Nc1nc2c(F)c(F)c(F)cc2s1,.,.,.,-
COc1ccc(S(=O)(=O)N2CCCCC2)cc1NC(=O)c1ccc([N+](=O)[O-])o1,6.6µM,.,?,-
Cc1cc(C(=O)NNC(=O)c2ccc(C)s2)c(C)o1,-,.,-,-
O=C1NCCN1C(=O)C12CC3CC(CC(C3)C1)C2,.,-,?,-
COc1ccc(Br)c(OC)c1C(=O)NC(=O)Nc1nc(C)cc(C)n1,-,-,-,-
CCOc1ccc(/C=C2\SC(=S)NC2=O)cc1OC,13µM,-,-,-
O=C(O)c1cccc(N/N=C/c2cc(Br)cc(Br)c2O)c1,?,-,-,-
CCOC(=O)CNC(=O)C1(/C=C/c2ccccc2)CC(=O)N1c1ccc(OC)cc1 (stereo unspecified),?,-,10µM,-
SMILES,Pf growth 96h,NS1 inh,Pf growth 48h,SARS PLpro yeast
Cc1ccc(-c2nnn(CC(=O)N(Cc3ccccc3F)C(C(=O)NC3CCCC3)c3ccncc3)n2)o1 (stereo unspecified),?,-,9.28µM,-
COc1ccc(C)cc1NC(=O)Nn1cnnc1,.,-,-,-
O=[N+]([O-])c1cccnc1SCc1c(F)cccc1Cl,?,-,13µM,-
CCOCCOc1cccc(C(=O)NC(c2ccccc2)c2ccccc2)c1,2.08µM,-,?,-
CC(C)(C)c1ccccc1NC(=S)NC1CCCC1,-,-,-,-
NCC12CC3CC(C1)CC(c1ccc(Br)cc1)(C3)C2,-,-,-,-
Cc1ccc(-c2nnc(Nc3ccc4c(c3)OCO4)c3ccccc23)cc1S(=O)(=O)NCCO,?,-,3.29µM,-
COc1ccc(-n2c(C)nnc2SCC(=O)N2CCOCC2)cc1,-,-,-,-
Cc1ccc(-c2nn(CC(=O)NCc3ccccn3)c(=O)c3ccccc23)cc1S(=O)(=O)N(C)C,-,.,-,-
CCN(CC)CCNC(=O)c1cccc(NC(=O)C(=O)c2cc(Br)ccc2NC(C)=O)c1,?,.,10.4µM,-
CCCCCc1nc(-c2nonc2N)no1,-,-,-,-
O=C(C1=C[C@@H](C2CCCCC2)C[C@@H](OCc2ccc(CO)cc2)O1)N1CCN(Cc2ccc3c(c2)OCO3)CC1,13µM,-,4.7µM,-
CC1CCCC(C)N1C(=O)Cn1c(SCC(=O)NCc2ccc3c(c2)OCO3)nc2ccccc21 (stereo unspecified),-,-,6.57µM,-
COc1ccc(Nc2cc(C)nc3ncnn23)cc1Cl,?,-,?,-
CCOC(=O)[C@H]1[C@H]2COc3ccccc3[C@@H]2N2C(=O)c3cc(C)ccc3NC(=O)[C@@]12C,13µM,.,?,-
COc1ccc(NC(=O)CSc2nc3c(sc4ccccc43)c(=O)n2CCCN2CCCC2)cc1,?,-,13µM,-
O=c1cc(NCc2ccco2)[nH]c(=O)n1-c1ccc(Br)cc1,9.3µM,-,-,-
CC(C)CN(C(=O)c1ccco1)c1nc2ccccc2s1,-,-,?,-
O=C(CCC(=O)N(CC(=O)NC1CCCC1)c1ccccc1F)Nc1nccs1,?,-,-,-
Cc1cc2c3c([nH]c2cc1S(=O)(=O)N1CCC2(CC1)OCCO2)CCCC3=O,?,-,?,-
Cc1nc2sccn2c(=O)c1S(=O)(=O)Nc1ccc(N2CCOCC2)c(Cl)c1,?,-,-,-
Cc1cc2ncn(/N=C/c3ccc([N+](=O)[O-])s3)c2cc1C,3.7µM,-,2.6µM,-
O=C(Nc1cccc(-c2nnc(-c3ccco3)o2)c1)c1ccccc1,-,.,-[5.75 µM],-
Cc1ccc(-n2ncc3c2CC(C)(C)CC3NC(=O)c2ccccn2)cc1 (stereo unspecified),15µM,-,-,-
Cc1ccc2c(c1)N(CC(=O)NCCN1CCOCC1)C(=O)CO2,.,-,.,.
CNC(=S)N(Cc1cc2cc(C)ccc2n2nnnc12)CC(C)(C)CN(C)C,5.9µM,-,?,-
